# A selection: hits, their analogues and other compounds. The true share with any hit is near 7.4%.
# Rab9 promoter act: activators of Rab9 promoter; 320,000 compounds, 2.8% hits; AID 485297; Potency, µM (doses to about 9.22 µM), without a hit: top-dose activation, negative = inhibition, usual class: activators; Huh7 Rab9 promoter-luciferase reporter, luminescence, 24 h; note: % of control where 0% means no effect; nearly all actives have a fitted effect of over 60% in size
#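 Stable Rab9-luc Huh7, 1500 cells/well, 2 h settle; cmpd in DMSO, 24 h, 37 °C/5% CO2; luciferase reagent 10 min RT; luminescence.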
# SMN2 splice up: SMN2 splice variant enhancement | Potency, µM (doses to about 46.1 µM), for the others: at the highest dose activity change, positive = activation, actives largely listed as activators | 210,000 compounds, 2.8% hits | HEK293 SMN2-luciferase splicing reporter, luminescence, 30-36 h; note: % of control where 0% means no effect; nearly all actives have a fitted effect of over 55% in size
#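 HEK293 cells carry an SMN2 minigene-luciferase reporter in which exon 7 inclusion puts luciferase in frame. Cells were seeded at 2000 cells/well, attached for 10-12 hours, then exposed to compounds for 30-36 hours at 37C before ONE-Glo luminescence.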
# ELG1 genotoxic: genotoxicity induction in ELG1-luciferase HEK293T cells | HEK293T ELG1-luciferase reporter, luminescence, 16 h | Potency, µM (titrated, usually from 46 µM), without a hit: top-dose activity change, positive = activation, usual class: activators | 330,000 compounds, 1.3% hits | AID 504466; note: % of control where 0% means no effect; nearly all actives have a fitted effect of over 60% in size
#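 Genotoxic stress is detected as increased luminescence from luciferase-tagged ELG1 in HEK293T cells, measured with ONE-Glo after a 16 hr treatment at 37 °C.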
# NPC1 prom act: NPC1 promoter activation | Huh7 NPC1 promoter luciferase reporter, 24 h | Potency, µM (highest dose often 9.22 µM), inactives show at the top dose activation, hits mostly activators | 320,000 compounds, 2.4% hits | AID 485313; note: % of control where 0% means no effect; nearly all actives have a fitted effect of over 60% in size
#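 In 1536-well qHTS, Huh7 cells harboring an NPC1 promoter–luciferase construct received compound for 24 h; activation was quantified by luminescence following luciferase reagent addition.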
# FLuc counter: firefly luciferase modulation, counter-screen for miR-21 project. Potency, µM (doses to about 57.5 µM), inactives show top-dose activity change, negative = inhibition, actives largely listed as inhibitors. P08659. purified FLuc, Km substrates, luminescence inhibition. AID 588342. 360,000 compounds, 6.9% hits;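 note: plate controls were vehicle for no effect and reference inhibitor for full effect; nearly all actives have a fitted effect of over 55% in size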
# Target sequence (P08659 whole entry, looked up): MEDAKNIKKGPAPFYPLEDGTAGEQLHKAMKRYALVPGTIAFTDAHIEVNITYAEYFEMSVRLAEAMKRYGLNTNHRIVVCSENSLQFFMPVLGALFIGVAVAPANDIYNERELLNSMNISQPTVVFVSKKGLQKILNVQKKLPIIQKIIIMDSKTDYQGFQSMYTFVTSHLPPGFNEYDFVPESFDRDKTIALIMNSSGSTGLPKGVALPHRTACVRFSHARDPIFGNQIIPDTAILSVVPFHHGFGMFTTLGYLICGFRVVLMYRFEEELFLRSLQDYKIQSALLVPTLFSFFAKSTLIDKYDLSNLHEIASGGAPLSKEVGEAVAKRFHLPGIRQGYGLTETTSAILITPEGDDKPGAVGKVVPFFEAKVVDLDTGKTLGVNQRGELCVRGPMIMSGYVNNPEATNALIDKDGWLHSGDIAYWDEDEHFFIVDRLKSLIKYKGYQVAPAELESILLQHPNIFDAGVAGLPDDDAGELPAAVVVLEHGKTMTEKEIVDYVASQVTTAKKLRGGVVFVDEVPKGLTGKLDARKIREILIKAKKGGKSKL
#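 Purified P. pyralis luciferase (10nM final) with 10uM D-luciferin and 10uM ATP (Km levels) in 50mM Tris acetate pH 7.5, 10mM Mg acetate, 0.01% Tween-20, 0.05% BSA; qHTS 6-point titration, ~60 µM downward; luminescence read.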
# Luc counter: Kinase-Glo luciferase inhibition (counter-screen) | Q27757 | Kinase-Glo luciferase, ATP luminescence, 8 min | Potency, µM (top dose mostly 38.3 µM), inactives show top-dose activity change, negative = inhibition, actives largely listed as inhibitors | 200,000 compounds, 0.28% hits; note: % is set by controls: 0 for no effect and ±100 for the full control effect; nearly all actives have a fitted effect of over 60% in size
#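 Luminescence was the read-out, taken after 8-minute incubation at ambient temperature. Luciferase turned over luciferin with 10 uM ATP in imidazole pH 7.2 buffer containing KCl, MgCl2, Tween 20 and BSA.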
# The depositor's hits bear a star; ? = inconclusive; · = no result given; [ ] = dose if it differs, or a comment. Calls come from the whole dose curve; as a rule, active = well fitted curve in the direction sought with a large enough effect; inconclusive = small, poorly fitted or top-dose-only effect, or another doubt; inactive = no such curve, though single readings can be large; an effect the other way counts as inactive or inconclusive. Potency is the fitted concentration of half-maximal effect.
SMILES,Rab9 promoter act,SMN2 splice up,ELG1 genotoxic,NPC1 prom act,FLuc counter,Luc counter
Cc1[nH]n(-c2ccc(Br)cc2)c(=O)c1/C=N/NC(=O)c1ccccc1,-36%,·,?,-22%,2.1µM*,·
O=C(/C=C/c1ccco1)N1CCc2ccccc21,0.79µM*,10µM*,1µM*,1.8µM*,2.1µM*,10µM*
O=C(CCS(=O)(=O)c1cc2c(cc1Cl)NC(=O)CO2)NCc1ccc(F)cc1,1%,·,0%,-2%,1%,·
O=C(c1cccc(Br)c1)c1coc2ccc(O)cc12,?,·,?,?,3µM*,·
CCN(CC)C(=O)Cn1c(=O)n(-c2ccc(Cl)c(Cl)c2)c(=O)c2c(C)c(C(=O)N(CC)CC)sc21,·,·,·,·,0%,·
Cc1sc(NC(=O)c2cccs2)c(C(N)=O)c1C,?,10µM*,?,18%,11µM*,-13%
CCN(CC)S(=O)(=O)c1ccc(C(=O)NCCc2ccccn2)cc1,18%,15%,10%,1%,-8%,0%
CCOc1cc(C(=O)N/N=C/c2ccoc2)cc(OCC)c1OCC,3%,·,5%,2%,2%,·
CCOc1ccc(Oc2nc(NCC(C)C)nc(N3CCOCC3)n2)nn1,·,?,·,·,2%,·
O=C(Nc1ccc2c(c1)OCCO2)C1CC(c2ccccc2Cl)=NO1 (stereo not drawn),4µM*,·,6%,4µM*,19µM*,·
CCCCc1cc(=O)oc2cc(C)cc(OCC(=O)Nc3ccccn3)c12,2.5µM*,·,?,2µM*,8.5µM*,·
NCCc1nnc(SCC(=O)Nc2cccc(Cl)c2)o1,3%,·,0%,0%,3%,·
O=C(Nc1cccnc1)c1ccc(Oc2ccccc2)cc1,?,-5%,4.1µM*,?,3.4µM*,-11%
CN1C=CC(=C2C(=O)c3ccccc3C2=O)C=C1,0.35µM*,13µM*,2.9µM*,0.45µM*,3µM*,?
Cc1cc(=O)[nH]c2ccc(S(=O)(=O)Nc3ccccc3)cc12,-1%,·,23µM*,-4%,5%,·
CCc1ccc(C(=O)CN2C(=O)NC3(CCOc4ccccc43)C2=O)s1 (stereo not drawn),1%,·,1%,-3%,17µM*,·
CCN(CC)CCN(C(=O)c1ccc2ncsc2c1)c1nc2cc3c(cc2s1)OCO3,?,·,2.9µM*,0.71µM*,9.5µM*,·
CC/C(=N\NC(=O)c1c[nH]c2ccccc12)c1cccs1,2.8µM*,18µM*,?,2.8µM*,5.4µM*,-5%
CCOc1cccc(C(=O)N(Cc2ccc(C)o2)C2CCS(=O)(=O)C2)c1 (stereo not drawn),·,-4%,·,·,-2%,·
Nc1c(C(=O)N2CCCCC2)sc2nc3c(cc12)CCCC3,2.8µM*,·,6.5µM*,2.5µM*,6.7µM*,·
Clc1ccc(CSc2nnc(-c3ccncc3)o2)c(Cl)c1,-2%,-19%,0%,9%,-14%,0%
Cc1ccc(N=Nc2ccc(O)c3ncccc23)cc1C,-9%,·,10%,-18%,11µM*,-9%
COc1ccccc1C(=O)NCc1ccc2c(c1)CCN2C(=O)c1cccc(C)c1,·,·,·,·,-7%,·
Cc1cc(NC(=O)CSc2cn(CCNC(=O)c3ccccc3)c3ccccc23)no1,-6%,-22%,-10%,-1%,19µM*,15%
C/C(=C\C(=S)Nc1ccccc1)Nc1ccccc1,-4%,15%,1%,1%,3.8µM*,-2%
CC1CCCC(C)N1CCCNC(=O)c1ccc2nc(N3CCCCC3)sc2c1 (stereo not drawn),?,·,11%,3.2µM*,-11%,·
COc1ccc(NC(=O)c2ncn[nH]2)cc1,22%,11%,8%,14%,15µM*,-8%
CN(c1ccccc1)S(=O)(=O)c1nnc(NC(=O)COc2ccccc2F)s1,-2%,·,-4%,-6%,-1%,·
COc1ccc(-c2nc3ccccc3[nH]2)cc1,0.63µM*,2.5µM*,0.52µM*,0.5µM*,0.67µM*,8.9µM*

# From PubChem
